Screens as filed in PubChem BioAssay.
This excerpt belongs to a sample that is enriched for hits.
TDP1 cell CPT – growth inhibition of DT40 Tdp1-/-;hTDP1 cells with camptothecin (screen for TDP1 inhibitors). chicken DT40 Tdp1-/-;hTDP1 cells + 20 nM CPT, ATP luminescence, 48 h. Potency, µM (highest dose often 46.2 µM), for the others: at the top dose activity change, negative = growth inhibition, usual class: inhibitors. 12% of 420,000 active; note: potency is the fitted concentration of half-maximal effect; nearly all actives have a fitted effect of over 55% in size
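Cell growth measured by CellTiter-Glo luminescence after a minimum 48 h, 37 C compound exposure with 20 nM CPT in Tdp1-knockout DT40 cells stably expressing hTDP1, seeded 400/well; qHTS titration format.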
ALOX12 inh – inhibitors of human 12S-lipoxygenase ALOX12; 1.1% of 580,000 active; purified 12hLO, xylenol orange hydroperoxide absorbance; Potency, µM (highest dose often 108 µM), without a hit: top-dose activity change, negative = inhibition, actives largely listed as inhibitors; P18054; AID 1671190; note: potency is the fitted concentration of half-maximal effect
Target sequence (P18054 whole entry, looked up): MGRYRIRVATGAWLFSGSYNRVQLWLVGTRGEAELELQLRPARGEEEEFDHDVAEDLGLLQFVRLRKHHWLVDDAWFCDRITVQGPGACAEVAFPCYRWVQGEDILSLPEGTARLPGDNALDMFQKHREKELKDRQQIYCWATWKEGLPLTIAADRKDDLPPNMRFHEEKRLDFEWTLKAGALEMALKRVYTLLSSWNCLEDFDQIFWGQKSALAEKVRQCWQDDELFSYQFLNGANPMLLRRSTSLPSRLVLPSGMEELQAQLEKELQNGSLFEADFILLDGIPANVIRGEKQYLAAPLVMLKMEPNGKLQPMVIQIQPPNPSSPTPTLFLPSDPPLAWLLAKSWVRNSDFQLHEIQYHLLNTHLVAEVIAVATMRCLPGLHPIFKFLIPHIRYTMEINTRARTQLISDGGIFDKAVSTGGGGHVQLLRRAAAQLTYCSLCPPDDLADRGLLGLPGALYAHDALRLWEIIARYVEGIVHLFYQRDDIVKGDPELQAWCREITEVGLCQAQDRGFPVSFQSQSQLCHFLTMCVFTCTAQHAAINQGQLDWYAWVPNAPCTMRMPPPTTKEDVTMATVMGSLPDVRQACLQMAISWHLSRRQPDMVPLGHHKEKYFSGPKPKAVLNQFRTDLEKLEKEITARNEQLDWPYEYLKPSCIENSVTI
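Hydroperoxide product was detected by ferrous iron/xylenol orange as the 573 to 405 nm absorbance ratio. Arachidonic acid at 40 uM (final) was turned over for 30 min at room temperature by 150 nM human 12hLO, pH 7.0 Hepes buffer, after 15 min compound preincubation.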
TDP1 cell noCPT – qHTS for Inhibitors of human tyrosyl-DNA phosphodiesterase 1 (TDP1): qHTS in cells in absence of CPT; DT40 Tdp1-/- hTDP1 cells, no CPT, ATP luminescence, 48 h; Potency, µM (highest dose often 46.2 µM), inactives show at the highest dose activity change, negative = growth inhibition, usual class: inhibitors; 15% of 420,000 active; AID 686978, 2013; note: potency is the fitted concentration of half-maximal effect; nearly all actives have a fitted effect of over 55% in size
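DT40 Tdp1-/-;hTDP1 cells, no CPT (DMSO vehicle only), 400 cells/well; compounds pin-transferred; ≥48 hr, 37 °C; CellTiter-Glo 30 min RT dark, luminescence read.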
HT1080-NT tox – kills 2HG-producing HT-1080-NT fibrosarcoma cells; Potency, µM (highest dose often 46.1 µM), without a hit: at the highest dose activity, negative = less viability, usual class: cytotoxic; AID 686970; 1.6% of 360,000 active; HT-1080-NT fibrosarcoma viability, CellTiter-Glo ATP luminescence, 48 h;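 note: NT is the 2HG producing partner of a matched IDH1 knockdown line; potency is the fitted concentration of half-maximal effect; 0% = DMSO-treated cells and -100% = media-only wells without cells; nearly all actives have a fitted effect of over 55% in size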
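Read-out is CellTiter-Glo luminescence after 10 minutes at room temperature, following 48 hours' compound treatment of HT-1080-NT cells (750 cells/well, RPMI, 5% FBS, 37 degrees C).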
HT1080 IDH1KD tx – HT-1080 IDH1 knockdown cell toxicity (counter line); HT-1080 IDH1 knockdown viability, ATP luminescence, 48 h; Potency, µM (top dose mostly 46.1 µM), without a hit: at the highest dose activity, negative = toxicity, hits mostly cytotoxic; 2% of 360,000 active; AID 686971;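 note: potency is the fitted concentration of half-maximal effect; 0% = DMSO wells and -100% = cell-free medium wells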
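In this qHTS, HT-1080 cells depleted of IDH1 are exposed for 48 h at 37 °C to compound titrations. Toxicity is scored from CellTiter-Glo luminescence, with DMSO as full viability and medium alone as none.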
IL1B secr inh – blocks inflammasome-driven IL-1 beta release; THP-1 LPS/ATP IL-1B secretion, AlphaLISA, 16 h; stronger effect = lower value; activity change, % at 57.5 µM; 4.7% of 360,000 active; AID 743279; in the data active = activity change below about -50%; inconclusive = mostly about -30% to -49%
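THP-1 cells pretreated 1 hr with compounds (up to 57.5 uM final), then stimulated with LPS (250 ng/mL final) plus ATP (1.25 mM final); secreted IL-1B measured by AlphaLISA after 16 hr, decreased signal indicating inhibition.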
* hit, by the source's call; u = inconclusive; x = no result shown; [ ] = remark or other dose. Unless noted, calls come from the whole dose curve; as a rule, active = well fitted curve in the direction sought with a large enough effect; inconclusive = small, poorly fitted or top-dose-only effect, or another doubt; inactive = no such curve, though single readings can be large; an effect the other way counts as inactive or inconclusive. Unless noted, % is set by controls: 0 for no effect and ±100 for the full control effect.

SMILES	TDP1 cell CPT	ALOX12 inh	TDP1 cell noCPT	HT1080-NT tox	HT1080 IDH1KD tx	IL1B secr inh
COc1ccc(Cl)cc1NC(=O)CSc1nnc(CN2CCOCC2)n1-c1ccc(Cl)cc1	16µM*	-11%	21µM*	2%[9.24 µM]	-26%	0
CC(C)(C)c1ccc(-n2ncc3c2CCCC3NC(=O)CCn2cncn2)cc1 (configuration not stated)	u	59%	u	-5%	-13%	9
C[C@H](NC(=O)c1nc[nH]c1C(=O)NCc1ccccc1)C(=O)OC(C)(C)C	u	12%	u	0%	1%	-8
CN(CC(=O)Nc1ccc(F)cc1)C(=O)c1cccc(S(=O)(=O)N2CCN(c3ccc(F)cc3)CC2)c1	15µM*	-17%	13µM*	-15%	u	-16
O=C(c1ccccc1F)N1CCC(N2CCNC2=O)CC1	x	4%[12.5 µM]	x	x	x	x
CCN1CCN(c2ncc3c(n2)CCN(Cc2ccc(Br)s2)C3)CC1	13µM*	u	10µM*	x	x	x
O=C(CS(=O)(=O)c1ccc(Cl)cc1)N1CCN(c2ccccc2)CC1	0%	1%	-26%	0%	4%	-20
CCc1nnc(NC(=O)c2sc3nc4cc(C)ccc4cc3c2N)s1	2.6µM*	u	2.9µM*	24%	4%	0
Cc1ccc(-c2cc(-c3ccc(Cl)cc3)c(C#N)c(N)n2)o1	6.5µM*	u	9.2µM*	3%	-12%	-6
CSc1ccc(CN(C)C(=O)NCc2ccc(S(=O)(=O)N3CCCCC3)cc2)cc1	x	-4%	x	x	x	x
O=C(CSc1nc2ccccc2nc1Cc1ccc(Cl)cc1)N1CCN(c2ccccc2F)CC1	16µM*	-10%	21µM*	x	x	x
CCCCN(CC(O)COc1cccc(C)c1)CC(O)COc1cccc(C)c1 (configuration not stated)	u	u	23µM*	21µM*	18µM*	-100*
O=c1[nH]c(CSc2cccc[n+]2[O-])nc2ccccc12	10µM*	-12%	u	0%	0%	63
COc1ccc(/C=C/C(=O)N2CCN(S(=O)(=O)c3ccccc3Br)CC2)cc1OC	u	-13%	u	4%	4%	u
Clc1ccc(CSc2nncn2-c2ccc3c(c2)OCCO3)cc1	2.6µM*	75%	5.8µM*	16µM*	5.2µM*	x
O=C(NCc1cccnc1)c1ccc(COc2ccccc2Cl)o1	u	-2%	13µM*	u	-5%	0
N#Cc1ccc(C(=O)NCC(c2ccco2)N2CCCC2)cc1 (configuration not stated)	-6%	26%	-6%	14%	22%	30
O=C(NCCc1ccccc1Cl)c1ccc2nc3ccccc3c(=O)n2c1	15µM*	0%	u	4%	1%	-19
Clc1ccc(N/N=C/c2cccc(/C=N/Nc3ccc(Cl)c(Cl)c3)c2)cc1Cl	x	0.71µM*	x	x	x	x
Cc1cc(N(C)C)c(C)cc1/C=C/c1ccnc2ccccc12	0.79µM*	x	0.56µM*	x	x	x
COc1ccc(CNC(=O)Cn2cnc3c(NCc4ccccc4)ncnc32)cc1	10µM*	u	5.8µM*	15µM*	16µM*	65
Cc1ccc(-c2nc(N/N=C/c3ccncc3)c3ccccc3n2)cc1	21µM*	-1%	18µM*	11µM*	10µM*	0
O=C(Nc1nc2ccc(Cl)cc2s1)c1ccc(N2CCCCC2)c([N+](=O)[O-])c1	16µM*	-5%	21µM*	-1%	3%	u
CCOC(=O)N1CCC(NS(=O)(=O)c2ccc(C)c(Cl)c2)CC1	u	167%	6.5µM*	-26%	-26%	34
Cc1cnc(C(=O)N[C@@H]2CCC[C@@H]2C(=O)N2CCN(c3ncccn3)CC2)cn1	x	2%	x	x	x	x
SMILES	TDP1 cell CPT	ALOX12 inh	TDP1 cell noCPT	HT1080-NT tox	HT1080 IDH1KD tx	IL1B secr inh
CCCCN1CC[C@H]2C=CC[C@@H](C(=O)Nc3ccc(Cl)c(C(F)(F)F)c3)[C@H]2C1=O	u	-12%	10µM*	13%	6%	-22
COC(=O)C1=CN(Cc2cccs2)C=C(C(=O)OC)C1c1cccc(OC)c1	x	-24%	x	x	x	x
COc1cc(OC)cc(C(=O)Nc2cc(NC(=O)c3ccco3)ccc2OC)c1	23µM*	-11%	18µM*	-12%	u	-23
Cc1cccc(N(CC(=O)Nc2ccccc2C(F)(F)F)S(=O)(=O)c2ccccc2)c1C	16µM*	11%	15µM*	x	x	x
CCOC(=O)CSc1n[nH]c(=S)s1	-7%	u	0%	1%	-3%	19
COc1cccc(N2CC(C(=O)N3CCCC3)NC2=O)c1 (configuration not stated)	x	51%[176 µM]	x	x	x	x
COc1ccccc1N1CCN(c2ccc(-c3nc(-c4ccccc4)no3)cc2[N+](=O)[O-])CC1	12µM*	-23%	9.2µM*	x	x	x
Cc1ccc(CC(=O)N[C@@H]2CN(c3ccncn3)C[C@H]2CO)cc1	x	25%	x	x	x	x
Cc1ccccc1C(=O)N1CCN(C(=O)c2nnn3c2COC(c2ccc(Cl)cc2)C3)CC1 (configuration not stated)	x	28%	x	x	x	x
c1ccc(CN2CCN(C3=Nc4cccc5cccc3c45)CC2)cc1	u	0%	u	-5%	-18%	-90*
CCCn1nc2cc(C(=O)NCc3ccc(C)cc3)ccc2c1OC	u	-8%	-27%	29%	15%	-18
NC(N)=N/N=C/c1ccc(Cl)c(Cl)c1	13µM*	u	16µM*	u	u	-97*
CCN(CC(=O)Nc1ccccc1C(F)(F)F)C(=O)c1ccc2[nH]c3c(c2c1)CC(C)CC3 (configuration not stated)	u	0%	18µM*	-3%	-23%	-62*
Cn1nnnc1Sc1ncnc2scc(-c3ccc(-c4ccccc4)cc3)c12	x	-1%	x	x	x	x
O=C(O)CN1C(=O)/C(=C\c2cn(CC(=O)N3CCOCC3)c3ccccc23)SC1=S	-4%	u	-22%	0%	-1%	15
S=C1NC2=C(CCc3ccccc32)C(c2ccccc2)N1 (configuration not stated)	x	16µM*	x	x	x	x
